IL1B NFkB inh: inhibitors of IL-1B driven NFkB p65 nuclear import, primary screen, imaging, HUVEC, IL-1B stimulus, high-content imaging | HUVEC IL-1B NFkB p65 nuclear translocation imaging | inhibition, % at 2 µM | hit rate 0.43% among 94,000 | AID 796, 2007;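 active = inhibition above about 30% together with a positive call from visual inspection of the well image, limit read from the data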;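 also: nuclear over cytoplasmic p65 intensity ratio measured by imaging; 0% = IL-1B stimulated DMSO wells and 100% = unstimulated DMSO wells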
sEH activator: soluble epoxide hydrolase activators, primary screen, biochemical, human sEH; purified human sEH enzymatic activity, activator screen; Bifunctional epoxide hydrolase 2 (Homo sapiens), P34913; activation, % at 2 µM; AID 717, 2007; hit rate 0.04% among 91,000; in the data active = activation above about 37%
Target sequence (P34913 whole entry, looked up): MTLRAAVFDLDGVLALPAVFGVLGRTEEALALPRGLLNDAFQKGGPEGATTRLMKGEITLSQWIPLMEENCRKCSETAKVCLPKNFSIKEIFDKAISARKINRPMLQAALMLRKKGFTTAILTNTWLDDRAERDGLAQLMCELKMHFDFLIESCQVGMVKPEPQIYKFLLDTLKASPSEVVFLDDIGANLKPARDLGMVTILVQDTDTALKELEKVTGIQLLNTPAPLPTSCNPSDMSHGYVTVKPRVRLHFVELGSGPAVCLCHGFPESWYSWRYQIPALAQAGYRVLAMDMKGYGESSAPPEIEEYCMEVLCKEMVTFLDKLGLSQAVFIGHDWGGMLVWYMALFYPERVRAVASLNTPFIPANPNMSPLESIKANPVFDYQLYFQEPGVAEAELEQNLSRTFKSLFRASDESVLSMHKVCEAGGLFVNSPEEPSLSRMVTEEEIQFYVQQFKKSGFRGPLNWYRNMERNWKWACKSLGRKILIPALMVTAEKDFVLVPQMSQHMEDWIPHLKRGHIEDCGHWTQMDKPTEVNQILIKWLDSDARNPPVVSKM
sEH inh: soluble epoxide hydrolase inhibitors, primary screen, biochemical, human sEH; Bifunctional epoxide hydrolase 2 (Homo sapiens), P34913; hit rate 0.34% among 91,000; inhibition, % at 2 µM; AID 707, 2007; recombinant human sEH enzymatic activity assay; in the data active = inhibition above about 80%
HUVEC tox IL1B: cytotoxicity in IL-1B stimulated HUVEC, primary screen, cytotoxicity control for IL-1B NFkB translocation project, imaging, Hoechst nuclear count, IL-1B stimulus. HUVEC cell count loss. cell count reduction, % at 2 µM. hit rate 0.41% among 94,000. AID 845, 2007;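 active = cell count reduction more than 3 SD above the screen-wide mean, cut at about 70% in these data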;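 also: normalized per plate to untreated control cells as the no-loss baseline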
NFkB transloc pot: enhancers of NFkB p65 translocation in HUVEC – imaging, IL-1B stimulus, high-content imaging, primary screen; HUVEC IL-1B NFkB p65 nuclear translocation imaging; activation, % at 2 µM; hit rate 0.3% among 94,000; AID 819, 2007;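 active = activation above 40%, about the mean plus 3 SD, also judged a hit on visual image review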;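 also: percent activation is computed from the nuclear over cytoplasmic p65 intensity ratio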
The depositor's hits bear a star. Compounds with a hit are over-represented: about 1.2% of the library has one in this group of screens.

Results for O=C(COc1c(F)c(F)c(C(F)(F)F)c(F)c1F)Nc1ccc(N2CCOCC2)c(Cl)c1 ?
IL1B NFkB inh: -11; sEH activator: -83; sEH inh: 83*; HUVEC tox IL1B: -29; NFkB transloc pot: 11

Results for CC1(C)CC(=O)C2=C(C1)NCN(Cc1ccccc1)C2 ?
IL1B NFkB inh: -1; sEH activator: 46*; sEH inh: -43; HUVEC tox IL1B: 12; NFkB transloc pot: 1

What do the screens show for `COc1cccc(-c2nc(CS(=O)CC(=O)NCCCOC(C)C)c(C)o2)c1` (stereo not drawn)?
IL1B NFkB inh: 10; sEH activator: 1; sEH inh: -1; HUVEC tox IL1B: -14; NFkB transloc pot: -10

How did CCOC(=O)N/N=C/c1ccc(C)o1 do in these assays?
IL1B NFkB inh: 33*; sEH activator: 3; sEH inh: 0; HUVEC tox IL1B: -12; NFkB transloc pot: -33

How did COc1ccc(/C=c2/sc3n(c2=O)NC2(c4ccccc4)N(C)C(=O)N(C)C2(c2ccccc2)N=3)cc1 (stereo not drawn) do in these assays?
IL1B NFkB inh: -28; sEH activator: 7; sEH inh: -8; HUVEC tox IL1B: -106; NFkB transloc pot: 28

How did Cc1ccc(S(=O)(=O)N2CCCC(C(=O)NCC3COCCO3)C2)cc1 (stereo not drawn) do in these assays?
IL1B NFkB inh: 8; sEH activator: 4; sEH inh: -1; HUVEC tox IL1B: 6; NFkB transloc pot: -7

Results for O=C(Nc1ccc(NC(=S)NC(=O)c2ccccc2Cl)cc1)c1cccc(Cl)c1 ?
IL1B NFkB inh: 6; sEH activator: -24; sEH inh: 26; HUVEC tox IL1B: 10; NFkB transloc pot: -6

What do the screens show for `CCCCOCCCNC(=O)CCCOc1ccccc1`?
IL1B NFkB inh: -17; sEH activator: 1; sEH inh: -2; HUVEC tox IL1B: 93*; NFkB transloc pot: 17

Results for CCS(=O)(=O)N1CCCC(C(=O)NCc2ccc3c(c2)OCO3)C1 (stereo not drawn) ?
IL1B NFkB inh: -7; sEH activator: -3; sEH inh: 5; HUVEC tox IL1B: 24; NFkB transloc pot: 7

How did O=[N+]([O-])c1nn(-c2ccc3c(c2)OCCO3)n(O)c1=NCc1ccccc1Cl do in these assays?
IL1B NFkB inh: -92; sEH activator: -2; sEH inh: 4; HUVEC tox IL1B: -29; NFkB transloc pot: 92*

Results for CNC(=O)c1sc(-c2ccc(Cl)cc2)nc1C ?
IL1B NFkB inh: 15; sEH activator: -8; sEH inh: 10; HUVEC tox IL1B: 75*; NFkB transloc pot: -15

How did O=C1/C(=N/n2cnnc2)c2ccccc2N1Cc1ccccc1 do in these assays?
IL1B NFkB inh: 1; sEH activator: 9; sEH inh: -9; HUVEC tox IL1B: -8; NFkB transloc pot: -1

Results for CCN1CCCC1Cn1cnc2c([nH]c3ccc(Cl)cc32)c1=O (stereo not drawn) ?
IL1B NFkB inh: -4; sEH activator: -9; sEH inh: 9; HUVEC tox IL1B: -3; NFkB transloc pot: 4

What do the screens show for `COc1ccc(C(CC(=O)c2ccccc2)S(=O)(=O)c2ccc(C)cc2)cc1` (stereo not drawn)?
IL1B NFkB inh: -69; sEH activator: 8; sEH inh: -5; HUVEC tox IL1B: -17; NFkB transloc pot: 69*

How did NNC(=O)c1cccc(COc2cccc(Br)c2)c1 do in these assays?
IL1B NFkB inh: 27; sEH activator: -81; sEH inh: 82*; HUVEC tox IL1B: 10; NFkB transloc pot: -27

Results for CN1C2CCC1/C(=C\c1ccccc1)C(=O)/C2=C\c1ccccc1 ?
IL1B NFkB inh: 0; sEH activator: 6; sEH inh: -7; HUVEC tox IL1B: -10; NFkB transloc pot: 0

Results for Cn1c(CCNC(=O)c2ccccc2)nc2cc(NC(=O)C3CCCCC3)ccc21 ?
IL1B NFkB inh: -10; sEH activator: -18; sEH inh: 20; HUVEC tox IL1B: -14; NFkB transloc pot: 10

What do the screens show for `O=C(NNC(=O)c1ccncc1)c1ccncc1`?
IL1B NFkB inh: -31; sEH activator: -6; sEH inh: 5; HUVEC tox IL1B: -6; NFkB transloc pot: 31

Results for Cc1ccc(C(=O)NCc2nnc(SCC(=O)Nc3sc4c(c3C#N)CCCC4)n2C)cc1 ?
IL1B NFkB inh: -33; sEH activator: 3; sEH inh: 1; HUVEC tox IL1B: 82*; NFkB transloc pot: 33

Results for Cc1ccc(C(=O)CSc2nnc(-c3ccccc3)o2)cc1 ?
IL1B NFkB inh: -5; sEH activator: 3; sEH inh: -5; HUVEC tox IL1B: 93*; NFkB transloc pot: 5

How did C/C(=N/OC(=O)c1c(F)cccc1F)c1nccs1 do in these assays?
IL1B NFkB inh: -11; sEH activator: 39*; sEH inh: -40; HUVEC tox IL1B: -5; NFkB transloc pot: 11

Results for O=C(CN1CCN(c2ccccn2)CC1)Nc1ccc(F)cc1 ?
IL1B NFkB inh: -11; sEH activator: -7; sEH inh: 6; HUVEC tox IL1B: 9; NFkB transloc pot: 11

Results for O=C(COc1ccccc1)N1CCN(C(=O)c2ccco2)CC1 ?
IL1B NFkB inh: -2; sEH activator: 19; sEH inh: -19; HUVEC tox IL1B: 9; NFkB transloc pot: 2

Results for COc1ccc(C(C)=O)cc1CSc1nc2cc(Cl)ccc2o1 ?
IL1B NFkB inh: 9; sEH activator: 16; sEH inh: -15; HUVEC tox IL1B: 88*; NFkB transloc pot: -9

What do the screens show for `Cc1ccc(/C(O)=C2/C(=O)C(=O)OC2c2ccc(Cl)cc2)cc1` (stereo not drawn)?
IL1B NFkB inh: -6; sEH activator: -12; sEH inh: 14; HUVEC tox IL1B: 5; NFkB transloc pot: 6

How did Cc1csc(=N)n1CC(=O)N1CCc2ccccc21 do in these assays?
IL1B NFkB inh: -17; HUVEC tox IL1B: -17; NFkB transloc pot: 17

What do the screens show for `CN(C)CCNC(=O)Cn1nc(C(F)F)cc1C1CC1`?
IL1B NFkB inh: 5; sEH activator: 3; sEH inh: 3; HUVEC tox IL1B: -8; NFkB transloc pot: -5

Results for CCOC(=O)CN1C(=O)C(O)=C(C(C)=O)C1c1ccc(F)cc1 (stereo not drawn) ?
IL1B NFkB inh: 14; sEH activator: 16; sEH inh: -16; HUVEC tox IL1B: -4; NFkB transloc pot: -14

Results for O=C(c1ccc(F)cc1)N1CCCCC(Sc2nnc3ccccn23)C1=O (stereo not drawn) ?
IL1B NFkB inh: 30*; sEH activator: 3; sEH inh: -1; HUVEC tox IL1B: -12; NFkB transloc pot: -30

Results for COc1ccc(CC(=O)Nc2cccc(-c3nnc(-c4ccccc4)o3)c2)cc1OC ?
IL1B NFkB inh: -10; sEH activator: -6; sEH inh: 7; HUVEC tox IL1B: -31; NFkB transloc pot: 10

Results for CCOc1ccc(CNC(=O)C2CCN(S(=O)(=O)CC)CC2)cc1OC ?
IL1B NFkB inh: -24; sEH activator: -12; sEH inh: 10; HUVEC tox IL1B: 94*; NFkB transloc pot: 24

What do the screens show for `CCOc1ccccc1N=c1oc2cc(O)ccc2cc1C(=O)NCC1CCCO1` (stereo not drawn)?
IL1B NFkB inh: -2; sEH activator: -15; sEH inh: 13; HUVEC tox IL1B: 3; NFkB transloc pot: 2

Results for Cc1cc(C)c(C)c(S(=O)(=O)N2C(=S)NC(=O)C2C(C)C)c1C (stereo not drawn) ?
IL1B NFkB inh: -22; sEH activator: 22; sEH inh: -20; HUVEC tox IL1B: 14; NFkB transloc pot: 22
